Compound activity as filed in PubChem.
A selection: hits, their analogues and other compounds. The true share with any hit is near 1.1%.
GPT2 inh: GPT2 alanine aminotransferase inhibition. actives 0.25% (n = 100,000). Potency, µM (series often up to 57.7 µM), usual class: inhibitors. Recombinant GPT2, coupled pyruvate oxidase/HRP Amplex Red fluorescence; further: nearly all actives have a fitted effect of over 60% in size
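GPT2 10ng/uL, a-KG 250uM, L-Ala 2mM, HEPES pH7.5 + 0.0001% Tween; 30 min RT. Then Amplex mix (PO/HRP/ThPP), 30 min RT dark, fluorescence. AOA 50uM used as positive control.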
HEK293 viab: cell viability loss counter-screen; actives 0.12% (n = 150,000); AID 1671193; Potency, µM (series often up to 57.1 µM), hits mostly cytotoxic; HEK-293-SNCA-luc viability, GF-AFC fluorescence, 24 h; further: nearly all actives have a fitted effect of over 30% in size
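Cytotoxicity counterscreen: after 24 h compound treatment of genome-edited SNCA-luciferase HEK-293 cells, live-cell protease substrate GF-AFC read by fluorescence after 30 min; activity scaled between DMSO (0%) and medium-only (-100%), curves Hill-fitted.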
IP6K1 inh: inhibitors of human IP6K1 | AID 1645851 | IP6K1 kinase, ADP-Glo luminescence, 2 h; stronger effect = lower value | Q92551 | actives 0.81% (n = 140,000) | activity change, % (series mostly up to about 58 µM); in the data active means activity change below about -25%
Target sequence (Q92551 whole entry, looked up): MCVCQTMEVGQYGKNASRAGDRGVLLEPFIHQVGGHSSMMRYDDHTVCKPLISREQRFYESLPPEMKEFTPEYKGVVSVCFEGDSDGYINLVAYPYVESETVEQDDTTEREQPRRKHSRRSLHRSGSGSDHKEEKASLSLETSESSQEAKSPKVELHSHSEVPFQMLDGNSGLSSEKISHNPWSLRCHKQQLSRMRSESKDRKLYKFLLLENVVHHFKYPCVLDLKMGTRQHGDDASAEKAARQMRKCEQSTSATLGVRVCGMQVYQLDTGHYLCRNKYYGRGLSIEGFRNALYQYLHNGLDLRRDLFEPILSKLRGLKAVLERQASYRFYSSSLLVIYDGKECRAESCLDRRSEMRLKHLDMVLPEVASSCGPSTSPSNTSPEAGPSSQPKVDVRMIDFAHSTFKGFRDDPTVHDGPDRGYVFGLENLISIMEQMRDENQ
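ADP-Glo luminescence measures ADP made by human IP6K1 during a 2 h RT reaction with ATP/IP6 (mix at 1.3 mM/130 uM); top library doses 57.5 and 19.1 uM final.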
SNCA expr inhib: SNCA gene expression inhibition | HEK-293 SNCA-luciferase knock-in, luminescence, 24 h | Potency, µM (titrated, usually from 57.2 µM), hits mostly inhibitors | actives 0.17% (n = 140,000) | AID 1671194; further: nearly all actives have a fitted effect of over 45% in size
IP6K1 inh cnf: confirmation of human IP6K1 inhibitors. Potency, µM (titrated, usually from 49 µM), hits mostly inhibitors. recombinant IP6K1 kinase, ADP-Glo luminescence, 2 h. actives 13% (n = 1,200). AID 1645852. shares compounds with IP6K1 inh; further: nearly all actives have a fitted effect of over 65% in size
Hits are given with their value; 0 = inactive; ? = inconclusive; - = no result given; ! = not active in a repeat; [ ] = dose if it differs, or a comment. Unless noted, the call rests on the fitted dose curve; in most records, active means well fitted curve in the direction sought with a large enough effect; inconclusive means small, poorly fitted or top-dose-only effect, or another doubt; inactive means no such curve, though single readings can be large; an effect the other way counts as inactive or inconclusive.

SMILES	GPT2 inh	HEK293 viab	IP6K1 inh	SNCA expr inhib	IP6K1 inh cnf
COc1cc([N+](=O)[O-])ccc1NC(=O)c1nc2ccccc2n(C)c1=O	-	0	0	0	-
O=C(CSc1nc2c(cnn2-c2ccc(F)cc2)c(=O)[nH]1)Nc1ccc(Br)cc1	-	0	-28.0	0	0
COc1ccc(CNC(=O)C(=O)NCC(c2ccco2)S(=O)(=O)c2ccc(Cl)cc2)cc1 (stereo unspecified)	-	0	-29	0	0
O=C(c1cc(C2CC2)nc2onc(C3CCCNC3)c12)N1CCOCC1 (stereo unspecified)	0	0	0	0	-
O=C(Cn1cc(SCc2cccc(F)c2)c2ccccc21)N1CCOCC1	-	0	0	0	-
COc1ccc(NC(=O)C2=CC(c3ccco3)=NS(=O)(=O)N2C)cc1	-	0	-30	0	0
Cc1oc2ncn(CC(C)C)c(=O)c2c1C(=O)NCCCN(Cc1ccccc1)C(C)C	-	0	-28.9	0	0
Cc1cccc(NC(=O)c2oc3c(c2C)-c2[nH]ncc2CC3)c1C	-	0	0	0	-
N#CC(=Cc1ccc(O)c(O)c1)C(=O)NCc1ccccc1	?	0	-	0	?
O=C(NCc1ccc(Cl)cc1)c1ccc2nnc(-c3cccnc3)n2c1	0	0	0	0	-
Cc1ccc(S(=O)(=O)N[C@H]2CO[C@H]3[C@@H]2OC[C@@H]3n2nnnc2Oc2ccc(-n3ccnc3)cc2)cc1	0	0	0	0	-
CC(C)c1ccc(NC(=O)c2cc(S(=O)(=O)NCCc3ccccc3)ccc2F)cc1	-	0	0	?	-
Cc1cc(=O)[nH]c2nnc(SCC(=O)Nc3ccc(OC(F)(F)F)cc3)n12	-	0	-25	0	0
CC(C)C[C@@H]1N[C@H](C(=O)NCc2ccc(C#N)cc2)Cc2c[nH]c3cccc1c23	0	?	0	?	-
C[S+](=O)([O-])c1cccc(NC(=O)Cc2c[nH]c3ncc(-c4ccccc4)cc23)c1	0	0	-26.3	0	?
Clc1cccc(-c2ccc(CN3CCN(C4CCNC4)CC3)o2)c1 (stereo unspecified)	0	0	-27.8	0	0
O=C(NCc1cccc(F)c1)c1cc(-c2cccc(C(F)(F)F)c2)c2nncn2n1	0	0	0	?	-
COc1cccc2c1C(=O)c1c(O)c3c(c(O)c1C2=O)C[C@@](O)(C(=O)CO)C[C@@H]3O[C@H]1C[C@H](N)[C@H](O)[C@H](C)O1	0	0	0	0	-
COCCN1CCCC[C@]2(C[C@H](C(=O)O)[C@H](c3ccco3)N2C(=O)Cc2cccs2)C1=O	-	-	-25.1	-	?
Cc1nn(CC(=O)NCc2ccc(N(C)C)cc2)c(=O)c2nc(C(C)C)sc12	0	0	0	0	-
C=Cc1ccc(Cn2c(C(=O)O)c(CNCCc3ccco3)c3ccc(C)cc32)cc1	-	?	-29	0	0
COc1ccc(-c2cnc3[nH]cc(CC(=O)Nc4ccncc4)c3c2)cc1	0	0	-39.2	0	?
CCOC(=O)C1CCN(C(=O)CCN(CC)C(=O)c2cc(C)oc2C)CC1	0	0	0	0	-
CC(C)N1CCC2(CC1)CN(C(=O)C1CCOCC1)Cc1ccccc1O2	0	0	0	0	-
Cc1ccc(Cl)cc1NC(=O)c1csnn1	-	0	-36.7	0	?
SMILES	GPT2 inh	HEK293 viab	IP6K1 inh	SNCA expr inhib	IP6K1 inh cnf
COc1ccc(N2CCN(CC(O)COc3ccc(C)cc3C)CC2)cc1 (stereo unspecified)	-	0	0	0	-
O=c1c(O)c(-c2ccc(O)c(O)c2)oc2cc(O)cc(O)c12	14µM!	0	-55	0	0.46µM
COc1cccc(NC(=O)C2CCN(S(=O)(=O)c3cc(-c4noc(C)n4)ccc3C)CC2)c1	-	0	-36.4	0	0
COC(=O)c1cccnc1-n1c(=O)c2cccnc2n(CC(=O)Nc2ccccc2F)c1=O	-	0	-28.1	0	0
O=C(Cn1cc(SCc2cccc(F)c2)c2ccccc21)N1CCCC1	-	0	-97	0	?
Cc1ccc(C(=O)Nc2ccc(CN3CCN(C)CC3)c(C(F)(F)F)c2)cc1C#Cc1cnc2[nH]ncc2c1	0	?	-61	-	7.3µM
O=C(NCc1ccc2c(c1)CCN2C(=O)c1ccncc1)c1ccccc1F	-	0	-30	0	0
CNC(=O)N1CCC(C2CCN(S(=O)(=O)c3ccc(C)c(F)c3)C2)CC1 (stereo unspecified)	0	0[12.5 µM]	0	0	-
O=C(CCn1cncn1)N1CCC(c2nccn2Cc2cccnc2)CC1	0[11.5 µM]	0	-37.8	0	0
Oc1ccc(Nc2nc(-c3ccc(Cl)cc3)nc3ccccc23)cc1	-	?	0	0	-
CCC[C@H]1CN(C(=O)c2ccccc2Cc2ccc(C)cc2)C[C@@H]1N	0	0	-26	0	0
OCCCNc1cc(-c2ccnc(Nc3cccc(Cl)c3)n2)ccn1	?	?	-26	?	?
COc1ccccc1N1CCN(C(=O)c2c3c(nc4ccccc24)C(=O)N(C2CCCCC2)C3)CC1	-	0	0	0	-
Cc1cccc(Nc2nc(N[C@@H]3CCCC[C@H]3N)ncc2C(N)=O)c1	?	0	-	0	-
O=C(c1cccnc1)N1CC(Oc2ccccc2-c2nc(-c3cnccn3)no2)C1	0	?	0	0	-
COCC1CN(C(=O)COc2ccccc2)CC12CCNCC2 (stereo unspecified)	0	0	0	0	-
Cc1ccc(-n2nc(-c3c(C)nc4scc(CC(=O)NCc5ccco5)n4c3=O)cc2C)cc1	0	0	0	0	-
COC(=O)CC1Oc2ccc(Cl)cc2-n2cc(-c3ccccc3)nc21 (stereo unspecified)	-	0	0	0	-
COc1cc(O)c2c(c1)C1=CC(O)C(O)CC1(C)OC2=O (stereo unspecified)	0	0	0	-	-
O=C1c2c(O)cc(O)cc2OC(c2ccc(O)c(O)c2)C1O (stereo unspecified)	?	0	-	0	-
Cc1cc2c(cc1S(=O)(=O)NCc1ccc(F)cc1)n(C)c(=O)c(=O)n2C	-	0	-26.1	0	0
COc1cc(Nc2ccc([N+](=O)[O-])cc2C(=O)O)cc2ccccc12	0	0	-25.1	-	?
Cc1cc(Nc2cccc(Cl)c2)nc2ccc(NC(=O)c3cccnc3)cc12	-	?	0	?	-
COc1cc(O)c2c(c1)/C=C/C[C@H](O)[C@H](O)C(=O)/C=C\C[C@H](C)OC2=O	0	23.8µM	-30.1	-	?
Cc1nc(-c2ccc(C)c(S(=O)(=O)N3CCC(C(=O)Nc4ccc(Cl)cc4)CC3)c2)no1	-	0	-25.9	?	0
CC(C)Cn1c(-c2cccc(Br)c2)nc2ccccc21	-	0	-33	0	0
CC(=O)c1ccc(N2CCN(S(=O)(=O)c3cc(-c4noc(C)n4)ccc3C)CC2)cc1	-	0	0	0	-
O=C(NCc1ccc2c(c1)CCN2C(=O)c1ccncc1)c1ccccc1Br	-	0	0	0	-
COc1cc(/C=C2\C(=O)Nc3ccccc32)ccc1O	-	-	-	-	10.3µM
COCCN(Cc1cccs1)S(=O)(=O)c1cc(-c2cc(C)no2)ccc1C	-	0	-33	0	?
